Results filed as inconclusive are left out. Some structures have more than one record in an assay (separate samples or runs), and their calls can disagree. Activity calls are given as the source filed them. How the source made its calls: active means hit-call score of the fitted dose curve at least 0.9, where 1 is the maximum; inconclusive means response in the unintended direction; inactive means score below 0.9.

The assay is described as follows: Tanguay_ZF_120hpf_CIRC_legacy: (Legacy) Oregon State University Tanguay Lab 120 Hour Post-fertilization zebrafish Assay for Circulatory Malformation (AID 2283651). The method, then: Tanguay_ZF_120hpf_legacy is a whole embryo, multiplexed endpoint assay using zebrafish larvae exposed for 120 hours post fertilization on a 96-well plate.Tanguay_ZF_120hpf_CIRC_legacy is one of one assay component(s) measured or calculated from the Tanguay_ZF_120hpf_legacy assay. It is designed to make measurements of zebrafish development as detected with brightfield microscopy of developing zebrafish embryos.Data from the assay component Tanguay_ZF_120hpf_CIRC_legacy was analyzed into 1 assay endpoints. This assay endpoint, Tanguay_ZF_120hpf_CIRC_legacy, was analyzed in the positive analysis fitting direction relative to DMSO as the negative control and baseline of activity. Using a type of morphology reporter, gain-of-signal activity can be used to understand changes in developmentals as they relate to the whole embryo. To generalize the intended target to other relatable targets, this assay endpoint is annotated to the zebrafish development intended target family, where the subfamily is angiogenesis.
Zebrafish husbandry: Tropical 5D wild-type adult zebrafish were housed in at an approximate density of 1000 per 100 gallon tank at the Sinnhuber Aquatic Research Laboratory, Oregon State University, Corvallis, OR. Each tank was kept at standard laboratory conditions of 28C on a 14-h light/10-h dark photoperiod in fish water consisting of reverse osmosis water supplemented with a commercially available salt (Instant Ocean). Spawning funnels were placed into the tanks the night prior, and embryos were collected and staged. To increase bioavailability, the chorion was enzymatically removed using pronase (63.6mg/ml, >/= 3.5U/mg, Sigma-Aldrich: P5147) at 4 hours post fertilization (hpf) using a custom automated dechorionator.Chemical exposures: Six hpf dechorionated embryos were placed 1 embryo per well in a 96-well plate prefilled with 90 ul of EM using automated embryo placement systems (AEPS). Ten microliters of each row of dilution plate 2 was added to 2 exposure plates. The final DMSO concentration used was 0.64% (vol/vol). Thirty-two embryos were also exposed to 5uM trimethyltin chloride (positive control). Plates were sealed to prevent evaporation and foil covered to reduce light exposure and kept in a 28C incubator. Embryos were statically exposed until 120 hpf. At 24 hpf, embryos were assessed for photomotor response using a custom photomotor response analysis tool (PRAT) and for developmental toxicity endpoints (MO24: mortality at 24 hpf, DP: developmental progression, SM: spontaneous movement, and NC: notochord distortion). At 120 hpf, locomotor activity was measured using Viewpoint Zebralab and assessed for 18 endpoints. Zebrafish acquisition and analysis program (ZAAP), a custom program designed to inventory, acquire, and manage zebrafish data, was used to collect developmental endpoints as either present or absent (i.e., binary responses were recorded). If mortality occurred for an embryo (at either 24 or 120 hpf), the non-mortality endpoints were not measured.
For the compound `S=C([S-])NCCNC(=S)[S-].[Mn+2]`, the compound was classed as inactive. As for `CC(C)(C)[C@@H](O)[C@@H](Cc1ccc(Cl)cc1)n1cncn1`, the compound was called inactive. On the same count and under the same terms, to `CSC(=O)c1cccc2nnsc12` belongs “inactive”. Still for that read-out and setting: the entry for `C[C@]12C[C@H](O)[C@H]3[C@@H](CCC4=CC(=O)CC[C@@]43C)[C@@H]1CC[C@@H]2C(=O)CO` is “inactive”; for `COC(=O)c1ccc(I)cc1S(=O)(=O)NC(=O)Nc1nc(C)nc(OC)n1` it is “inactive”.

Take `CCCOC(=O)NCCCN(C)C`: the call was inactive.

On to `CCCCOC(=O)C(C)Oc1ccc(Oc2ccc(C(F)(F)F)cn2)cc1` (stereo not given), for which the compound was classed as inactive. The same measure, in the same setting: the entry for `S=C(S)NCCNC(=S)S.[Mn+2].[S-]C([S-])=NCCN=C([S-])[S-].[Zn+2]` is “inactive”. Turning to `CC(C)(c1ccc(O)cc1)c1ccc(O)cc1`, the AC50 (commonly the concentration giving half of the maximal activity seen) was 36.7 µM (active) and the result was inactive. On to `O=C(O)c1ccccc1`, for which the result was inactive. For the compound `COc1c(Cl)ccc(Cl)c1C(=O)O`, the outcome was inactive. The same measure, in the same setting: to `COC(=O)CSc1cc(N=c2sc(=O)n3n2CCCC3)c(F)cc1Cl` belongs “inactive”; to `CCCN(CCC)c1c([N+](=O)[O-])cc(C(F)(F)F)c(N)c1[N+](=O)[O-]`, “inactive”; to `N#CSCSc1nc2ccccc2s1`, “inactive”.

For `CCOC(=O)C(C)Oc1ccc(Oc2nc3ccc(Cl)cc3o2)cc1` (stereo not given), the compound was classed as inactive. On the same count and under the same terms, to `CCCCC(CC)COC(=O)c1ccccc1C(=O)O` (stereo not given) belongs “inactive”; to `CN(C)C(=O)Nc1ccc(Cl)c(Cl)c1`, “inactive”.

Take `c1ccc2[nH]c(-c3cscn3)nc2c1`: the compound was called inactive.

Regarding `CCCCOCCOCCOCc1cc2c(cc1CCC)OCO2`, the compound was classed as inactive.

As to `COC(=O)c1ccccc1C(=O)O`, the outcome was inactive. As to `COCCO`, the compound was called inactive. On to `Oc1ccc(C(c2ccc(O)cc2)C(Cl)(Cl)Cl)cc1`, for which the AC50 is 202 µM (active).

On to `CC(C)CCCCCCc1ccc(O)cc1`, for which the compound was classed as inactive. On to `O=C(c1ccc(O)cc1O)c1ccc(O)cc1O`, for which the compound was classed as inactive. Still for that read-out and setting: to `CCN(CC)C(=O)c1cccc(C)c1` belongs “inactive”; to `CC(=O)[C@H]1CC[C@H]2[C@@H]3CCC4=CC(=O)CC[C@]4(C)[C@H]3CC[C@]12C`, “inactive”; to `CCCCCCC(C)OC(=O)COc1nc(F)c(Cl)c(N)c1Cl` (stereo not given), “inactive”. Still for that read-out and setting: to `CCOC(=O)c1ccc(O)cc1` belongs “inactive”; to `O=C(c1ccccc1)C1CCCCC1`, “inactive”.

With `CCOC(=O)COc1cc(-n2ncc(C(F)(F)F)c(C)c2=O)c(F)cc1Cl`, the outcome was inactive.

On to `CCOC(=O)C(C)Oc1ccc(Oc2cnc3cc(Cl)ccc3n2)cc1` (stereo not given), for which the outcome was inactive.

Regarding `CCNc1nc(N)nc(Cl)n1`, the compound was called inactive. Consider `OB(O)O`, for which the compound was called inactive. The same measure, in the same setting: the entry for `C[C@]12CC[C@@H]3c4ccc(O)cc4C[C@@H](CCCCCCCCCS(=O)CCCC(F)(F)C(F)(F)F)[C@H]3[C@@H]1CC[C@@H]2O` (stereo not given in full) is “inactive”; for `CCN(Cc1c(F)cccc1Cl)c1c([N+](=O)[O-])cc(C(F)(F)F)cc1[N+](=O)[O-]` it is “inactive”. `CCC(C)OC(=O)N1CCCCC1CCO` (stereo not given): the outcome was inactive. Regarding `CC(=O)S[C@@H]1CC2=CC(=O)CC[C@]2(C)[C@H]2CC[C@@]3(C)[C@@H](CC[C@@]34CCC(=O)O4)[C@H]12`, the call was inactive. Still for that read-out and setting: the entry for `Cc1nn(C)c(Oc2ccccc2)c1C=NOCc1ccc(C(=O)OC(C)(C)C)cc1` is “inactive”; for `CCOC(=O)NCCOc1ccc(Oc2ccccc2)cc1` it is “inactive”.

The values are drawn from PubChem BioAssay (EPA / NIEHS).
